The target in assay [1] is Leukocyte tyrosine kinase receptor (Homo sapiens) (UniProt P29376). The following applies: at 1 µM.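 Note: each value is the mean inhibition of LTK.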
Assay [2] addresses Tyrosine-protein kinase Lyn (Homo sapiens) (UniProt P07948). To be noted: at 0.1 µM.
Assay [3] shares this target. To be noted: at 1 µM.
Assay [4] has the same target. To be noted: at 0.1 µM. This is another data set of the same source.
The target is the same in assay [5]. The following applies: at 1 µM. This is another data set of the same source.
Assay [6] has as its target T1, Tyrosine-protein kinase Mer (Homo sapiens) (UniProt Q12866).
T1 sequence (whole entry): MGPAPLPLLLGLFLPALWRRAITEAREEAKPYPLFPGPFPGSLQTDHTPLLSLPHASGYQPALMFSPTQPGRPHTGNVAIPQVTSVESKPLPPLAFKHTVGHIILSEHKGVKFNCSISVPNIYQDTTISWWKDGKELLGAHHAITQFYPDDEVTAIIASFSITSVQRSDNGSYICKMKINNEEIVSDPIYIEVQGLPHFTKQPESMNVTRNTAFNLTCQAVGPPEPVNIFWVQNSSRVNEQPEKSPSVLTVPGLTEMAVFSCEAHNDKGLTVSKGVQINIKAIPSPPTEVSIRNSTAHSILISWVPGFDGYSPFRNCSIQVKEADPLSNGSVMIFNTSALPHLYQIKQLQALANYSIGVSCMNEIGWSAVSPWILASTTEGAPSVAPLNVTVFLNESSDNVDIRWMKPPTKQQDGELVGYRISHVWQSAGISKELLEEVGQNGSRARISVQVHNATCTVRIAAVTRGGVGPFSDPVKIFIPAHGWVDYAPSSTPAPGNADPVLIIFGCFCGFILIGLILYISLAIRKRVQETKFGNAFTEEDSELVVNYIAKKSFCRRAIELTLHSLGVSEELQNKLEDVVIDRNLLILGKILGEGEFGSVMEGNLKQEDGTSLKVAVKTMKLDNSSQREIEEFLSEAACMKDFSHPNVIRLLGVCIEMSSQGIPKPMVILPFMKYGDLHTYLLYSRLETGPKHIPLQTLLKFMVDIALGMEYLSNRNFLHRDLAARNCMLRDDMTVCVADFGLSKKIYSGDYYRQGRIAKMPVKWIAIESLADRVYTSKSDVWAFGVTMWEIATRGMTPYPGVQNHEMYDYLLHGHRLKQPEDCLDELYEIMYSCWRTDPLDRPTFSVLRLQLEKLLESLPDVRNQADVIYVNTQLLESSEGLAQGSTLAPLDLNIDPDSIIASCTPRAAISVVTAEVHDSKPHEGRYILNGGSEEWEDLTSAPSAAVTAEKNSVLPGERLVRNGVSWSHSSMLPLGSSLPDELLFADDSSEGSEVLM
The following applies: at 0.1 µM.

Assay [7] concerns the target T1, Tyrosine-protein kinase Mer (Homo sapiens). The following applies: at 1 µM.
In assay [8] the target is Hepatocyte growth factor receptor (Homo sapiens) (UniProt P08581). The following applies: at 0.1 µM.
Assay [9] has the same target. To be noted: at 1 µM.
Assay [10] has as its target T2, Muscle, skeletal receptor tyrosine-protein kinase (Homo sapiens) (UniProt O15146).
T2 sequence (whole entry): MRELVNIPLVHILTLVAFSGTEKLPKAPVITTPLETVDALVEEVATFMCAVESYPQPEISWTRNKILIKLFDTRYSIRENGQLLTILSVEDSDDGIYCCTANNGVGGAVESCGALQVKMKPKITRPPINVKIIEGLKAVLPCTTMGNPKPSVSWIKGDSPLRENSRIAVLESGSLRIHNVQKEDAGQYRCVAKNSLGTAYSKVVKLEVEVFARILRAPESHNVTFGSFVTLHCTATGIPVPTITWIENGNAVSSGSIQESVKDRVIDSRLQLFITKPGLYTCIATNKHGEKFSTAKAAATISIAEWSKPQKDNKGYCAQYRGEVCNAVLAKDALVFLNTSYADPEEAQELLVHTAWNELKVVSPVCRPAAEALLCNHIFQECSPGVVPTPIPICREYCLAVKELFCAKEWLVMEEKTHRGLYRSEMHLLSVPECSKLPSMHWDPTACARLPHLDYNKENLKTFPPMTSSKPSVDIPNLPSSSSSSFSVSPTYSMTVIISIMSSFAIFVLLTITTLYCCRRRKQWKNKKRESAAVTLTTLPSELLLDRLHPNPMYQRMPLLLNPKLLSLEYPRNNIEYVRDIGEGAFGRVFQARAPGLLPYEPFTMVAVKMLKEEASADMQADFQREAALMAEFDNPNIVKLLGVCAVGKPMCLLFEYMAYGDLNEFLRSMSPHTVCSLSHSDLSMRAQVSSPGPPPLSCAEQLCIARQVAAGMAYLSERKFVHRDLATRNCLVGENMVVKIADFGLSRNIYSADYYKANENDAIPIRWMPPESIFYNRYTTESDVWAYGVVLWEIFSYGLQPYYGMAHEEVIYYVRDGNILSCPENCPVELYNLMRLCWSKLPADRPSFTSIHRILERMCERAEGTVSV
The following applies: at 0.1 µM.

The target of assay [11] is T2, Muscle, skeletal receptor tyrosine-protein kinase (Homo sapiens). The following applies: at 1 µM.
In assay [12] the target is Platelet-derived growth factor receptor alpha (Homo sapiens) (UniProt P16234). To be noted: at 0.1 µM.
Assay [13] has the same target. The following applies: at 1 µM.
In assay [14] the test system is Platelet-derived growth factor receptor alpha (Homo sapiens), P16234 [D842V]. The following applies: at 0.1 µM.
Assay [15] has the same test system. The following applies: at 1 µM.
In assay [16] the test system is Platelet-derived growth factor receptor alpha (Homo sapiens), P16234 [T674I]. To be noted: at 0.1 µM.
Assay [17] has the same test system. To be noted: at 1 µM.
The subject of assay [18] is Platelet-derived growth factor receptor alpha (Homo sapiens), P16234 [V561D]. The following applies: at 0.1 µM.
For assay [19] the test system is unchanged. The following applies: at 1 µM.
The target of assay [20] is Platelet-derived growth factor receptor beta (Homo sapiens) (UniProt P09619). To be noted: at 0.1 µM.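 Note: reported value is the mean percent inhibition of the kinase.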

Values joined by “and” are separate entries in the source; they are usually repeats but may differ in a detail not shown here. Equal entries are not always repeated.

For orientation: inhibition means the relative decrease from the control value, in per cent.

Chain of Tyrosine-protein kinase Lyn (Homo sapiens) (P07948 2-512 limits assumed): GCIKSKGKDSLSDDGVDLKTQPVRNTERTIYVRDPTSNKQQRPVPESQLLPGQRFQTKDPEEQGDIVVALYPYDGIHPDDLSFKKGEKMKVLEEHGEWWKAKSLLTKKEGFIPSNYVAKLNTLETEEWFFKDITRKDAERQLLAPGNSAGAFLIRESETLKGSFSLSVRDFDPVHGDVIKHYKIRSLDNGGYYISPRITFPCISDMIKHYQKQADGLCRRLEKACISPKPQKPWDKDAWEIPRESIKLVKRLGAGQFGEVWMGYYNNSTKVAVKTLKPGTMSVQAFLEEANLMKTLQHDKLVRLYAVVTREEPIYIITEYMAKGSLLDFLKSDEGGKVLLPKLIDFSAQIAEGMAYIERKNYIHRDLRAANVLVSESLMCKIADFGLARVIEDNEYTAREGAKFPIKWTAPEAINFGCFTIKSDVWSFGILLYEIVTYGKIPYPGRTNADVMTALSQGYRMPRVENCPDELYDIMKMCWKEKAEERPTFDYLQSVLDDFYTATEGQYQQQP
Chain of Hepatocyte growth factor receptor (Homo sapiens) (P08581 whole entry): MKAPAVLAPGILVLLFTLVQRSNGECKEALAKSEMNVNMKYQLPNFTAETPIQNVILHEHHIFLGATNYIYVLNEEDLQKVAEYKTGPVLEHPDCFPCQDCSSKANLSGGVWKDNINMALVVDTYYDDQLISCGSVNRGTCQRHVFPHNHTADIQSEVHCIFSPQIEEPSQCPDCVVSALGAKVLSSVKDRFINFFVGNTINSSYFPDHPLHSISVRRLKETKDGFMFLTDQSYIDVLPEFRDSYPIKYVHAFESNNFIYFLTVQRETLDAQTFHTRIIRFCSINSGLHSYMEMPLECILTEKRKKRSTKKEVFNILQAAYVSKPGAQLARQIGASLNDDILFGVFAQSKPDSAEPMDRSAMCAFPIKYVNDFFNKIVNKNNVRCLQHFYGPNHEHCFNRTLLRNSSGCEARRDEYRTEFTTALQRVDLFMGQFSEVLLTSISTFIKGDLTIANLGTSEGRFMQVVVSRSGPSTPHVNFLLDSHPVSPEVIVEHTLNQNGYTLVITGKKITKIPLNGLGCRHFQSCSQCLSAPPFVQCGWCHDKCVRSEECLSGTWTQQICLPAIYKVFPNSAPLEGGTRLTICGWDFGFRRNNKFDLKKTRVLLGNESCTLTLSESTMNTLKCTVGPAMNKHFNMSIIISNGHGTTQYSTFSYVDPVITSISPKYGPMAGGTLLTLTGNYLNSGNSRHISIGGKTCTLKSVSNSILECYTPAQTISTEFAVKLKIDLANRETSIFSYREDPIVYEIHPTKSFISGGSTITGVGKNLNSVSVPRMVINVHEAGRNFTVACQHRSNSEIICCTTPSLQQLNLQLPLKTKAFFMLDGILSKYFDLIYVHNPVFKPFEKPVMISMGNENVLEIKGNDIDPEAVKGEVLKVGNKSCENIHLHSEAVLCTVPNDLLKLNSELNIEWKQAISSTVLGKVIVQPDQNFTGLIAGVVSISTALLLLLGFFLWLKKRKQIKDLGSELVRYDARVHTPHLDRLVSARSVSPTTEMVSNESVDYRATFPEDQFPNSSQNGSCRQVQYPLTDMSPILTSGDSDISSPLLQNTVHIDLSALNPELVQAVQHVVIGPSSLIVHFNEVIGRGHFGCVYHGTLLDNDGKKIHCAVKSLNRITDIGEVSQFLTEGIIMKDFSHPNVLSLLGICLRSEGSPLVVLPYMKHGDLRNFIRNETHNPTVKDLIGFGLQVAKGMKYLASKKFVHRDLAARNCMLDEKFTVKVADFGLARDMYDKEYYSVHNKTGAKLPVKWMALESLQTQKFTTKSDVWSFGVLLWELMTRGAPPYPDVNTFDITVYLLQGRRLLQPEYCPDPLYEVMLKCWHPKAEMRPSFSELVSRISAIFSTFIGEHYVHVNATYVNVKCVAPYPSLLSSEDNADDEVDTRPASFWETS
Chain of Platelet-derived growth factor receptor alpha (Homo sapiens), P16234 [T674I] (P16234 whole entry T674I): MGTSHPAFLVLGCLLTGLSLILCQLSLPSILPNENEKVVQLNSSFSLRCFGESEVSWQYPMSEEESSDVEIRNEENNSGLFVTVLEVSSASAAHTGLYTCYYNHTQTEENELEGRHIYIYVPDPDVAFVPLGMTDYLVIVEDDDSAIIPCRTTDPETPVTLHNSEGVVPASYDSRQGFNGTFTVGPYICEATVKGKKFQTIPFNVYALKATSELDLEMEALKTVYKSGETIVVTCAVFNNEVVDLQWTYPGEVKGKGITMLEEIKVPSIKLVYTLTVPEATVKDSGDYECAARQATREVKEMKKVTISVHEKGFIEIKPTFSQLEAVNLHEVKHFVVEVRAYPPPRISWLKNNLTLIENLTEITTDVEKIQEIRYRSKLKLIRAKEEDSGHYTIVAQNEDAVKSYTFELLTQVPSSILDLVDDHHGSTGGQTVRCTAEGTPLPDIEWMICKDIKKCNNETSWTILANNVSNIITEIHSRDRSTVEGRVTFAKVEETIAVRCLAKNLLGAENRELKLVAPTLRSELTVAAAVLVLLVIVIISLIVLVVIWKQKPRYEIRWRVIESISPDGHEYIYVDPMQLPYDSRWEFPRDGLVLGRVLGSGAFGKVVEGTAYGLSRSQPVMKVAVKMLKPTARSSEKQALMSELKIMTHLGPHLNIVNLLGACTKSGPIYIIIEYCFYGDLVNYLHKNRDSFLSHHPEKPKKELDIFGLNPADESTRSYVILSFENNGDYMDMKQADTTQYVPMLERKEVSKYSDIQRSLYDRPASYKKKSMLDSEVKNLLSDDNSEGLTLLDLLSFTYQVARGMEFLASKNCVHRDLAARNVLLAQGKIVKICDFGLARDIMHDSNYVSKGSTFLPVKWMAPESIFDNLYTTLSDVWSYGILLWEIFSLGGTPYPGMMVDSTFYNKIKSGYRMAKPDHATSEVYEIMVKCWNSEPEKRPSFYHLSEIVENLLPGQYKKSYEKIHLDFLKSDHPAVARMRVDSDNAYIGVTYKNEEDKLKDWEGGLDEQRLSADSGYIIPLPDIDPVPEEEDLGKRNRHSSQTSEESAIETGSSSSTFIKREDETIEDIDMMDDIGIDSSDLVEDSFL
Chain of Platelet-derived growth factor receptor alpha (Homo sapiens), P16234 [D842V] (P16234 whole entry D842V): as the sequence (P16234 whole entry T674I) above, with I674T, D842V counted along it
Chain of Leukocyte tyrosine kinase receptor (Homo sapiens) (P29376 whole entry): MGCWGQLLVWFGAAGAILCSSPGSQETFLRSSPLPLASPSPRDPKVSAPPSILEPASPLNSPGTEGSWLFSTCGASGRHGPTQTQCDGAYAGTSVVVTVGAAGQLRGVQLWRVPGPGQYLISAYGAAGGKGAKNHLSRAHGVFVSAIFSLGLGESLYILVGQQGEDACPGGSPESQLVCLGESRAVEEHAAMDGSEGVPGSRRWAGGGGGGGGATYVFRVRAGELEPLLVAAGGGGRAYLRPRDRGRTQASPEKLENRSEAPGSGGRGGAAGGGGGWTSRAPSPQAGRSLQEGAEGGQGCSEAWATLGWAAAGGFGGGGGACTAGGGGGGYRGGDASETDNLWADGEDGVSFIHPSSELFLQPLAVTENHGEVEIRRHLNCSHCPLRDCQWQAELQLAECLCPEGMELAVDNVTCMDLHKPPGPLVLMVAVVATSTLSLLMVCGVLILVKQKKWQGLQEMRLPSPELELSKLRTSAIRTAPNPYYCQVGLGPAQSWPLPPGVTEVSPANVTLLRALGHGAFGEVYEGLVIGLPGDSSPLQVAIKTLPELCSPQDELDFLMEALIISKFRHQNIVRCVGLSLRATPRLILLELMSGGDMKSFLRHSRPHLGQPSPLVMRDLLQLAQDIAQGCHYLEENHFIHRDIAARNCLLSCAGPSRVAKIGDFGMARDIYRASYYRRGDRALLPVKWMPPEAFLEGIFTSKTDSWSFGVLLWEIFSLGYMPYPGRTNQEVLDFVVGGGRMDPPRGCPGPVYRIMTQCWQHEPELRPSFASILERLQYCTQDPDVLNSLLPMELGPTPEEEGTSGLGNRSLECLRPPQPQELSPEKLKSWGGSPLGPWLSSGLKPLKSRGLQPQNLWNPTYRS

Consider `CCn1c(-c2nonc2N)nc2cncc(C(=O)NCCNC)c21`, for which the inhibition in [1] was determined as 5.16%; in [2], 5.55%; in [3] it was 6.4%; in [4] it was 3.01%; in assay [5], 4.46%; in [6], 3.05%. Further, the inhibition in assay [7] was 3.22%; in assay [8], 1.82%; in assay [9], 4.45%; in assay [10], 5.69%; in assay [11], -0.23%; in assay [12], 5.61%. Also, the inhibition amounted to 14.2% in assay [13]; 4.53% in assay [14]; 7.01% in [15]; 3.41% in assay [16]; 11.4% in assay [17]; 3.13% in assay [18]. Besides, the inhibition in assay [19] turned out to be 5.82%; in assay [20], 16.2%.

On to `COc1cc2c(cc1Nc1nc(Nc3cccc(F)c3C(N)=O)c3cc[nH]c3n1)N(C(=O)CN1CCN(C(C)C)CC1)CC2`, for which the inhibition in assay [1] was 80.7%; in [2], 0.63%; in assay [3], -0.57%; in [4] it was -1.56%; in assay [5] it was -0.54%; in assay [6], 1.98%. The inhibition was 3.27% in assay [7]; 5.94% in [8]; 1.99% in assay [9]; 1.22% in assay [10]; 8.69% in assay [11]; -1.51% in assay [12]. Besides, the inhibition in assay [13] is 15.2%; in assay [14] it was -0.49%; in [15], 1.55%; in [16], 2.01%; in assay [17] it was 2.59%; in assay [18], -0.47%. For the same compound, the inhibition in assay [19] came out at 11.6%; in assay [20] it was 1.46%.

Consider `OCCCNc1nccc(-c2c(-c3ccc(F)cc3)nn3cc(C(F)(F)F)ccc23)n1`, for which the inhibition in assay [1] was -0.25%; in assay [2], 3.88%; in [3] it was 7.02%; in assay [4], 3%; in [5], 4.51%; in assay [6], 0.89%. For the same compound, the inhibition was 5.36% in assay [7]; 1.57% in assay [8]; 5.11% in [9]; 2.96% in [10]; 6.98% in [11]; 10.9% in assay [12]. Besides, the inhibition turned out to be 15.3% in assay [13]; 2.53% in assay [14]; 5.03% in assay [15]; 4.67% in [16]; 6.04% in assay [17]; 0.23% in [18]. For the same compound, the inhibition in assay [19] is 6.06%; in [20], 6.16%.

As to `Nc1nonc1-c1nc2cnccc2n1C1CC1`, the inhibition in assay [1] was 2.71% and 2.44%; in [2], 3.73% and 1.56%; in [3], 4.88% and 4.63%; in assay [4], 2.39% and 0.71%; in assay [5] it was 4.2% and 2.36%; in assay [6], 3.41% and 1.34%. Moreover, the inhibition in assay [7] was 6.46% and 2.52%; in assay [8] it was 6.7% and 2.47%; in assay [9], 7.09% and 3.3%; in assay [10], 4.75% and 1.45%; in assay [11], 8.16% and 1.56%; in assay [12] it was 15.3% and 5.54%. The inhibition in assay [13] was 18.8% and 15.6%; in assay [14], 4.39% and 4.32%; in [15], 16.4% and 18.7%; in assay [16], 6.49% and 5.23%; in assay [17], 20.2% and 20.4%; in assay [18], 4.47% and 2.61%. Moreover, the inhibition in assay [19] is 14% and 12.1%; in [20], 10.2% and 2.99%.

In the case of `CN1CCC(C(=O)Nc2n[nH]c3nc(-c4ccc(O)cc4)c(Br)cc23)CC1`, the inhibition in [1] was 50.1% and 45.5%; in [2], 4.2% and 2.89%; in [3], 8.89% and 2.99%; in [4], 2.55% and 3.95%; in assay [5] it was 6.26% and 2.78%; in assay [6], 1.28% and 4.74%. In addition, the inhibition in [7] was 4.17% and 6.1%; in [8] it was 3.13% and 11.9%; in assay [9], 14.2% and 6.92%; in assay [10], 2.28% and 1.53%; in assay [11] it was 9.34% and 7.11%; in assay [12] it was 5.64% and 6.91%. The inhibition in [13] is 27.9% and 21.1%; in [14], 2.54% and 0.22%; in assay [15], 16.3% and 9.77%; in assay [16], 5.57% and 1.83%; in assay [17], 9.37% and 7.73%; in assay [18], 5.98% and 2.37%. The inhibition in assay [19] was 19.9% and 16.1%; in assay [20], 7.32% and 7.22%.

`O=C1Nc2ccccc2/C1=C1\CCc2cc(O)ccc21`: the inhibition amounted to 36.7% in [1]; 6.08% in assay [2]; 12% in [3]; 2.38% in [4]; 9.08% in assay [5]; 2.69% in assay [6]. Also, the inhibition in [7] was found to be 8.7%; in [8], 6.45%; in assay [9], 10.1%; in assay [10] it was 5.49%; in [11] it was 32.1%; in assay [12], 23%. For the same compound, the inhibition in [13] was determined as 63.2%; in [14], 7.24%; in assay [15], 34.7%; in [16], 45.7%; in [17], 97.7%; in assay [18] it was 32.4%. The inhibition in [19] was found to be 64.8%; in assay [20], 11.3%.

Source of the values: ChEMBL document CHEMBL1961873, “Compounds: GSK PKIS; Assays: Nanosyn kinase panel” (2012).
